The values that follow come from PubChem BioAssay (NCI).

The panel holds about 83,000 compounds, 20% with a hit somewhere; the sample as a whole holds those more often.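 Cell lines were cultured in 96-well plates, exposed to a single compound concentration, and assessed for percent growth 48 hours later.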 The source made the active and inactive calls. The calls were made as follows: active = growth percent below 10; inactive = the rest.

The subject of the test is MDA-MB-468 breast. Description: NCI-60 one-dose screen, 48 h (100 = growth as untreated, 0 = no growth, -100 = all killed). To be noted: 10 µM unless noted.
For the compound `O=C(CI)Nc1ccc(O)c2ccccc12`, the growth was -71.7% (active). Under `N#CCCN=Nc1c(O)[nH]c2ccc(F)cc12` stands 98.9% (inactive). For `NCCOCCOc1ccccc1`, the growth is 118% (inactive).

For `C/C(=N/NC(N)=O)c1ccco1`, the growth is 110% (inactive). In the case of `CCCCC[C@H]1C/C=C2/C(=O)C=C[C@@H]2C/C=C\CCCC(=O)O[C@@H](CCCCC)C/C=C2/C(=O)C=C[C@@H]2C/C=C\CCCC(=O)O1`, the growth is -27.8% (active). For `CCCCCc1c(C)[nH]c(/C=C2\N=C(c3ccc[nH]3)C=C2Oc2ccc(OC)cc2)c1C`, the growth is -54.8% [100 µM] (active). As for `COc1ccc(-c2nnc(-c3c(-c4ccccc4)nc4ncccn34)o2)cc1OC`, the growth was 99.1% (inactive). Take `CCN(CC)CCCC(C)Nc1cc(-c2ccc(C(F)(F)F)cc2)c(C#N)c2nc3ccccc3n12` (stereo not given): the growth is -23.6% (active).

Turning to `CC/C(=C(/c1ccc(Cl)cc1)c1ccc(OCCN2CCCC2)cc1)c1ccc(OC)cc1`, the growth was 46.5% (inactive). With `Nc1c(Br)cc2c(c1Br)Cc1cc(Cl)ccc1-2`, the growth was -5.33% (active). Take `COc1cc2cc(Oc3ccc(NC(=O)c4ccc(Cl)c(C(F)(F)F)c4)cc3)c(C)nc2cc1OC`: the growth is 6.44% (active). `O=C1/C(=C/c2cccs2)CCC/C1=C\c1cccs1`: the growth was -45.5% (active). Consider `OB(O)c1ccccc1`, for which the growth is 110% (inactive).

For the compound `CCN(CC)CCC(CNc1ccnc2cc(Cl)ccc12)c1ccccc1` (stereo not given), the growth was -35.6% (active).

As to `COc1ccc(Cn2cc3c(c2-c2ccccc2)CCc2cnoc2-3)cc1`, the growth is 55.2% (inactive). Under `Cc1c(N(C)CS(=O)(=O)O)c(=O)n(-c2ccccc2)n1C` stands 106% (inactive); under `CCOC(=O)C(C(C)=O)c1nc2sc3cc(Cl)ccc3n2c(=N)c1C#N` (stereo not given), 4.75% (active); under `COc1ccc(-c2nc(SCCC(C)C)nc(Nc3ccc(C(=O)O)cc3)c2C#N)cc1`, 105% (inactive). Regarding `COc1ccc(/C=C2\CCCC3=C2N=C2SC(C)=CN2C3c2ccc(OC)cc2)cc1` (stereo not given), the growth was 85.1% (inactive). Consider `Cc1c(CC(=O)OCCO)cc(-c2ccc(Cl)cc2)n1-c1ccccc1`, for which the growth is 89.1% (inactive). For the compound `Cc1ccc2c(-c3cc(-c4ccccc4)nc(N)c3C#N)cc(=O)oc2c1`, the growth is 103% (inactive).

Regarding `CCCCCCCCCCCCCCCc1ccc(N)c(OC2OC(CO)C(O)C(O)C2O)c1` (stereo not given), the growth is 76.5% (inactive).

For the compound `COc1cnc2c(c1)C(=O)c1c-2n(CCCNCCO)c(=O)c2ccncc12`, the growth is -23.9% (active). In the case of `Cc1cc(C)c2c(n1)sc1c(Nc3ccc(Cl)cc3)ncnc12`, the growth was 19% (inactive). As to `O=C(CN1C(=O)NC2NC(=O)NC21)N/N=C/c1cccc([N+](=O)[O-])c1` (stereo not given), the growth was 97.6% (inactive). As for `COc1ccc(/C=C/c2cc(N3CCOCC3)c3cc(F)c(F)cc3n2)cc1OC`, the growth was 14.5% (inactive). As for `CCN1C(=O)N(CC)C2Nn3c(s/c(=C4\C(=O)N(CCC(C)C)c5ccccc54)c3=O)=NC21` (stereo not given), the growth was 11.6% (inactive). With `Cc1cccc(N2CCC(=O)NC2=S)c1`, the growth is 100% (inactive). As to `C[C@]12CC[C@@H]3c4cc(OC(F)F)c(OS(N)(=O)=O)cc4CC[C@H]3[C@@H]1CC[C@@H]2O`, the growth was -24.2% (active). In the case of `C=C(C)[C@@H]1CC[C@]2(C(=O)N3CCN(C)CC3)CC[C@]3(C)[C@H](CC[C@@H]4[C@@]5(C)CC[C@H](OP(=O)(OCC)OCC)C(C)(C)[C@@H]5CC[C@]43C)[C@@H]12`, the growth was 76.2% (inactive). In the case of `CCOC(=O)c1c(NC(=O)c2ccc(C(F)(F)F)cc2)sc2c3c(ccc12)OCN(C)C3`, the growth is -76.9% (active).

With `O=C1CCC(C(=O)N/N=C/c2ccc([N+](=O)[O-])cc2)N1` (stereo not given), the growth was 110% (inactive). For the compound `COc1cccc(C2C(C#N)=C(N)Oc3cc(OC)ccc32)c1` (stereo not given), the growth was 41.4% (inactive). As for `CC(=O)c1ccc(NC(=O)CSc2nnc(-c3cc(-c4ccc(Cl)cc4)nc4ccccc34)o2)cc1`, the growth was 115% (inactive). On to `O=C1C2=C(C(=O)c3c(O)ccc(O)c31)N(c1cccnc1)Cc1ccccc1O2`, for which the growth is -6.39% (active). `C=CCN=C(N)SCCCCCCSC(N)=NCC=C`: the growth was 84.7% (inactive). Turning to `N#CC1(Nc2ccc3c4c(cccc24)CC3)CCCCC1`, the growth was -35.3% (active). On to `COc1cc(NCCCCN=C(N)N)c2ncccc2c1`, for which the growth is -29.6% (active).

Consider `COc1ccc(-c2nc3sc(-c4ccc(OC)cc4)c(-c4ccc(OC)cc4)n3c2/C=C/c2ccc(C(C)C)cc2)cc1`, for which the growth was 98.9% (inactive). Under `c1ccc(-c2nc(N3CCOCC3)c3c4c(sc3n2)CCCCCC4)nc1` stands 57.4% (inactive).
